According to PubChem BioAssay (NCATS):
“And” between values parts separate entries of the source, which are not always exact repeats. Identical values can stand only once. Results filed as inconclusive are left out. Some structures have more than one record in an assay (separate samples or runs), and their calls can disagree. The source made the active and inactive calls. The call rests on the fitted dose curve; in most records, active means well fitted curve in the direction sought with a large enough effect; inconclusive means small, poorly fitted or top-dose-only effect, or another doubt; inactive means no such curve, though single readings can be large; an effect the other way counts as inactive or inconclusive. Non-standard residues stand in square brackets, D forms with d. Residues, ends and D or L forms follow the SMILES beside them. *: point of attachment. Sta = CC(C)C[C@H](N)[C@@H](O)CC(=O)O; Isovaleryl = CC(C)CC(=O)*

Columns and labels:
[1] = tested on: MCC-13; experiment: qHTS assay to identify novel small-molecules to repurpose for Merkel cell carcinoma treatment (AID 1296009); details: MCC and control cell lines, CellTiter-Glo viability, 72 h; series mostly up to 46 µM; further: nearly all actives have a fitted effect of over 60% in size
Method in brief: (§1)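 Dose-response viability screen; 72 hr exposure at 37 degree celsius; CellTiter-Glo added, 10 min room temperature, luminescence read; RLUs scaled between no-cell and DMSO wells.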

[2] = tested on: MKL-1; experiment: as above; details: MCC and control cell lines, CellTiter-Glo viability, 72 h; series mostly up to 46 µM
Method in brief: as §1

[3] = tested on: MKL-2; experiment: as above; details: MCC and control cell lines, CellTiter-Glo viability, 72 h; series mostly up to 46 µM
Method in brief: as §1

[4] = tested on: UISO; experiment: as above; details: MCC and control cell lines, CellTiter-Glo viability, 72 h; series mostly up to 46 µM
Method in brief: as §1

[5] = tested on: WaGa; experiment: as above; details: MCC and control cell lines, CellTiter-Glo viability, 72 h; series mostly up to 46 µM
Method in brief: as §1

[6] = tested on: C33A; experiment: Primary qHTS to identify gynecologic anti-cancer compounds using libraries of approved drugs and bioactive compounds (AID 1345084); details: Gynecologic cancer cell panel viability, ATPlite luminescence, 48 h; series mostly up to 57.5 µM; further: nearly all actives have a fitted effect of over 55% in size
Method in brief: (§2)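 Luminescence from the ATPlite ATP-monitoring reagent indicates viable cell number; lower signal means cytotoxicity. Cells received compound 16 h after seeding and were exposed for 48 h across five concentrations.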

[7] = tested on: CAOV3; experiment: as above; details: Gynecologic cancer cell panel viability, ATPlite luminescence, 48 h; series mostly up to 57.5 µM
Method in brief: as §2

[8] = tested on: CASKI; experiment: as above; details: Gynecologic cancer cell panel viability, ATPlite luminescence, 48 h; series mostly up to 57.5 µM
Method in brief: as §2

[9] = tested on: NIH3T3; experiment: qHTS assay to identify novel small-molecules to repurpose for Merkel cell carcinoma treatment (AID 1296009); details: MCC and control cell lines, CellTiter-Glo viability, 72 h; at 44.8 µM (top of the series) unless noted; further: nearly all actives have a fitted effect of over 60% in size
Method in brief: as §1

[10] = tested on: MCC-26; experiment: as above; details: MCC and control cell lines, CellTiter-Glo viability, 72 h; series mostly up to 46 µM
Method in brief: as §1

Measured: Potency
Potency means the concentration at half of the fitted maximal effect.

N=C(N=C(N)N)N1CCOCC1
not listed: [9] | [10]
inactive: all other assays above

CC1(C)CCC(C)(C)c2cc(NC(=O)c3ccc(C(=O)O)cc3)ccc21
not listed: [3] | [7] | [10]
inactive: all other assays above

CCCCN(CCCC)CCC(O)c1cc2c(Cl)cc(Cl)cc2c2cc(C(F)(F)F)ccc12 (stereo unspecified)
inactive: [6] | [8]

CN(C)C(=O)[C@H](O)[C@H](Cc1ccccc1)NC(=O)c1cc2cc(Cl)ccc2[nH]1
active: [4] 4180 nM
not listed: [2] | [10]
inactive: all other assays above

Cc1nc(Nc2ncc(C(=O)Nc3c(C)cccc3Cl)s2)cc(N2CCN(CCO)CC2)n1
active: [1] 168 nM | [7] 8.91 µM
inactive: [2] | [3] | [5] | [6]

CC(C)c1ccc2oc3nc(N)c(C(=O)O)cc3c(=O)c2c1
inactive: [1] | [2] | [3] | [4] | [5]
active: [6] 8.91 µM | [8] 4.47 µM

CC(C)CC(=O)N[C@H](C(=O)N[C@H](C(=O)N[C@@H](CC(C)C)[C@@H](O)CC(=O)N[C@@H](C)C(=O)N[C@@H](CC(C)C)[C@@H](O)CC(=O)O)C(C)C)C(C)C (Isovaleryl-VV[Sta]A[Sta]-OH)
not listed: [7] | [9] | [10]
inactive: all other assays above

CC(=O)O[C@H]1C(=O)[C@@]2(C)C([C@H](OC(=O)c3ccccc3)[C@]3(O)C[C@H](OC(=O)[C@H](O)[C@@H](NC(=O)c4ccccc4)c4ccccc4)C(C)=C1C3(C)C)[C@]1(OC(C)=O)CO[C@@H]1C[C@@H]2O (stereo partly specified)
active: [10] 0.0037 µM
inactive: [2] | [3]

CCOC(=O)C(C)Oc1cccc2c(=O)n(CC(=O)Nc3ccc4c(c3)OCCO4)ccc12 (stereo unspecified)
inactive: [1] | [2] | [4] | [5]

C=CCc1cc(OC)c(O)c(C(=O)NCCO)c1
not listed: [9] | [10]
inactive: all other assays above

Nc1ncn([C@H]2C[C@H](O)[C@@H](CO)O2)c(=O)n1
not listed: [9] | [10]
inactive: all other assays above

CC(=O)NC[C@H]1CN(c2ccc(N3CCOCC3)c(F)c2)C(=O)O1
not listed: [9] | [10]
inactive: all other assays above

NS(=O)(=O)c1cc(C(=O)O)c(NCc2ccco2)cc1Cl
not listed: [7] | [9] | [10]
inactive: all other assays above

COc1cc(Nc2c(C#N)cnc3cc(OCCCN4CCN(C)CC4)c(OC)cc23)c(Cl)cc1Cl
8.41 µM (active) and inactive: [2]
29.9 µM (active) and inactive: [5]
active: [6] 14.1 µM
inactive: [3]

Nc1nc(Cl)nc2c1ncn2[C@H]1C[C@H](O)[C@@H](CO)O1
inactive: [10]
active: [2] 418 nM | [3] 0.418 µM | [4] 372 nM | [5] 0.418 µM

NC(=O)Cc1cccc(C(=O)c2ccccc2)c1N
not listed: [9] | [10]
inactive: all other assays above

CCC[C@@H]1C[C@@H](C(=O)N[C@@H]([C@H]2O[C@H](SC)[C@H](O)[C@@H](O)[C@H]2O)[C@@H](C)O)N(C)C1
not listed: [9] | [10]
inactive: all other assays above

CC[C@]1(O)C[C@H]2CN(CCc3c([nH]c4ccccc34)[C@@](C(=O)OC)(c3cc4c(cc3OC)N(C=O)[C@H]3[C@@](O)(C(=O)OC)[C@H](OC(C)=O)[C@]5(CC)C=CCN6CC[C@]43[C@@H]65)C2)C1
active: [1] 209 nM and 376 nM | [2] 9.3 nM and 33.5 nM | [3] 0.0119 µM | [4] 3 nM and 21.1 nM | [5] 3.3 nM and 26.6 nM | [6] 0.631 µM
inactive: [7]

COc1ccc(C2(C#N)CCC(C(=O)O)CC2)cc1OC1CCCC1 (stereo unspecified)
not listed: [9] | [10]
inactive: all other assays above

O=C(NCC1CCCCN1)c1cc(OCC(F)(F)F)ccc1OCC(F)(F)F (stereo unspecified)
not listed: [9] | [10]
inactive: all other assays above

COCCCN1CCC(NC(=O)c2cc(Cl)c(N)c3c2OCC3)CC1
inactive: [6] | [7] | [8]

O=C(O)c1cn(-c2ccc(F)cc2)c2cc(N3CCNCC3)c(F)cc2c1=O
not listed: [9] | [10]
inactive: all other assays above

CCCCc1ccc2nc(NC(=O)OC)[nH]c2c1
active: [1] 296 nM and 53.1 nM | [6] 0.794 µM
inactive: [7]

COc1cc2nc(N3CCN(C(=O)C4CCCO4)CC3)nc(N)c2cc1OC (stereo unspecified)
not listed: [9] | [10]
inactive: all other assays above

O=C(O)c1cc(=O)c2c(OCC(O)COc3cccc4oc(C(=O)O)cc(=O)c34)cccc2o1
inactive: [6] | [7] | [8]

CCc1nc(N)nc(N)c1-c1ccc(Cl)cc1
inactive: [10] | [2] | [3]
active: [5] 11.9 µM | [6] 5.01 µM

COc1c2occc2cc2ccc(=O)oc12
inactive: [6] | [8]

CN(C)CCCC1(c2ccc(F)cc2)OCc2cc(C#N)ccc21 (stereo unspecified)
not listed: [8] | [9] | [10]
inactive: all other assays above

C[C@H](Cc1ccc(O)c(O)c1)[C@@H](C)Cc1ccc(O)c(O)c1
active: [2] 11800 nM | [3] 18.7 µM | [5] 18.7 µM
inactive: [1]

O=Nc1c(-c2c(O)[nH]c3cc(Br)ccc23)[nH]c2ccccc12
active: [1] 18700 nM | [3] 16.6 µM | [4] 59 nM

C=C(c1ccc(C(=O)O)cc1)c1cc2c(cc1C)C(C)(C)CCC2(C)C
inactive: [6] | [7] | [8]

CN1C(C(=O)Nc2ccccn2)=C(O)c2sccc2S1(=O)=O
inactive: [6] | [7] | [8]

Cc1cccc(C)c1OCC(=O)N[C@@H](Cc1ccccc1)[C@@H](O)C[C@H](Cc1ccccc1)NC(=O)[C@H](C(C)C)N1CCCNC1=O
inactive: [6] | [8]

c1ccc2[nH]c(-c3cscn3)nc2c1
inactive: [1] | [2] | [3] | [4] | [5] | [6]
